Screening data as filed in PubChem.
Only a selection was taken, and hits are over-represented in it overall.
RE007 growth inh – qHTS Assay for Inhibitors of the HIV-1 protein Vpr; S. pombe RE007 Vpr strain, BacTiter-Glo ATP luminescence, 24 h; Potency, µM (titrated, usually from 92.2 µM), for the others: at the highest dose activity change, negative = less growth, most hits filed as inhibitors; actives 0.21% (n = 360,000); AID 651644, 2012; active = well fitted falling curve with a large enough effect; inconclusive = small, poorly fitted or top-dose-only effect; inactive = no such curve, though single readings can be large or run the other way; note: potency is the fitted concentration of half-maximal effect; % is set by controls: 0 for no effect and ±100 for the full control effect; nearly all actives have a fitted effect of over 50% in size
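Fission yeast strain RE007, carrying one chromosomally integrated HIV-1 vpr copy, was seeded at OD 0.01 in PMG+AL medium with 23 nL pinned compound. After 24 h at 30 °C and 99% humidity, viability was read by BacTiter-Glo luminescence.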
TbPYK inhibitor – qHTS of Trypanosoma Brucei Inhibitors. Potency, µM (series often up to 76.8 µM), for inactives: at the top dose activity, negative = inhibition, usual class: inhibitors. AID 624173, 2012. TbPYK enzyme, Kinase-Glo Plus ATP luminescence, 45 min. actives 0.12% (n = 410,000). pyruvate kinase (Trypanosoma brucei), Q57TT1; note: potency is the fitted concentration of half-maximal effect; % is set by controls: 0 for no effect and ±100 for the full control effect; nearly all actives have a fitted effect of over 50% in size
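Readout: single end-point luminescence (Kinase-Glo Plus, 10 min). Reaction conditions were TbPYK/substrate plus 130 uM ADP, 45 min at RT, pH 7.2 TEA buffer. No-enzyme wells served as controls, and data were normalized before concentration-response fitting.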
FBPA Giardia inh – qHTS Assay for Inhibitors of Fructose-1,6-bisphosphate Aldolase from Giardia Lamblia | purified Giardia FBPA | actives 0.71% (n = 290,000) | Potency, µM (series often up to 59.6 µM), for the others: at the top dose activity, negative = inhibition, most hits filed as inhibitors; note: potency is the fitted concentration of half-maximal effect; % is set by controls: 0 for no effect and ±100 for the full control effect; nearly all actives have a fitted effect of over 55% in size
Target sequence (A8B2U2 whole entry, looked up): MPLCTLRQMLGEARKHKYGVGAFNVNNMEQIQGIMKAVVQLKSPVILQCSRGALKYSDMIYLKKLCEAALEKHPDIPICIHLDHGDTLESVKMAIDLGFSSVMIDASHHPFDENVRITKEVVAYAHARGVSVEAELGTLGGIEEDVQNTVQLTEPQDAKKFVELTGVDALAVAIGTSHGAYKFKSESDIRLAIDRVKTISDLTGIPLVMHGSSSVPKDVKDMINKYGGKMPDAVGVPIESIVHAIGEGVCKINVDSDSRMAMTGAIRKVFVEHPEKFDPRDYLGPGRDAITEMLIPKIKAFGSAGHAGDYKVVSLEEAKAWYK
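40 nM FBPA preincubated 10 min at RT with compound (up to 57.5 uM final), then substrate plus GAPDH/TPI/NAD/arsenate coupling and diaphorase/resazurin added. Fluorescence read after 20 min at RT, 525/598 nm.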
Shiga toxin inh – A qHTS for Small Molecule Inhibitors of Shiga Toxin | Vero cells, Shiga toxin protein synthesis inhibition reporter | inhibition, % at 38.7 µM | actives 9.2% (n = 290,000) | AID 2315, 2010; in the data active = inhibition mostly above about 28%, no sharp cut-off; inactive = mostly below about 43%; note: 0% is about no effect
LmPK inhibitor – qHTS Assay for Inhibitors of Leishmania Mexicana Pyruvate Kinase (LmPK); Q27686; purified LmPK, Kinase-Glo ATP luminescence, 1 h; actives 0.37% (n = 290,000); AID 1721, 2009; Potency, µM (highest dose often 57.5 µM), without a hit: at the highest dose activity change, negative = inhibition, most hits filed as inhibitors; note: potency is the fitted concentration of half-maximal effect; % is set by controls: 0 for no effect and ±100 for the full control effect
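Kinase-Glo luminescence read after 1 h RT reaction of 0.1 nM LmPK with 0.5 mM PEP and 0.1 mM ADP. Activity scaled between uninhibited and enzyme-free controls.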
CHX counter – Cycloheximide Counterscreen for Small Molecule Inhibitors of Shiga Toxin | cell reporter, cycloheximide protein synthesis inhibition counterscreen | max response, % | actives 12% (n = 300,000) | AID 2314, 2010; in the data active = max response mostly above about 13%, no sharp cut-off; inactive = mostly below about 14%; note: read at 38.3 µM for the half of the compounds with a filed dose; 0% is about no effect
The depositor's hits bear a star; ? = inconclusive; · = not tested or not shown; + = active, no number; [ ] = remark or other dose. Unless noted, calls come from the whole dose curve; as a rule, active = well fitted curve in the direction sought with a large enough effect; inconclusive = small, poorly fitted or top-dose-only effect, or another doubt; inactive = no such curve, though single readings can be large; an effect the other way counts as inactive or inconclusive.

SMILES	RE007 growth inh	TbPYK inhibitor	FBPA Giardia inh	Shiga toxin inh	LmPK inhibitor	CHX counter
COc1cc(Cl)c(NC(=O)c2cc(S(=O)(=O)N3CCOCC3)cn2C)c(OC)c1	·	0%	·	·	·	·
CCOc1ccc(-c2cc3c(=O)n(Cc4nc(-c5ccc(OC)cc5OC)oc4C)ccn3n2)cc1Cl	·	-16%	·	·	·	·
CC(=O)OCON[N+]([O-])=NC1CCCCC1	·	·	2%	12	·	-3
Cc1ccc2nc(C(Cl)(Cl)Cl)nc(N/N=C/c3ccncc3)c2c1	3%	2%	3%	43	-1%	-3
Fc1cc(F)c2nc(Nc3nc4cc5c(cc4s3)OCO5)sc2c1	-3%	-12%	5%	26	-1%	21*
Cc1cccc(C(=O)Nc2c(-c3ccc(F)cc3)nc3ccccn23)c1	·	-10%	·	·	·	·
O=C(CSC1=NCCS1)Nc1ccc2ccccc2c1	17%	3%	-9%	117*	1%	36*
Cc1cn(CCC(=O)Nc2ccc(N3CCOCC3)cc2)c2ccccc12	-17%	-2%	-4%	61*	2%	66*
O=C(N/N=C/c1ccsc1)C1CC1	6%	-1%	0%	26	12%	30
O=[N+]([O-])c1ccc2nc(N3CCCC3)sc2c1	8%	-7%	-1%	68*	2%	29*
COCCOC(=O)c1[nH]c2c(c1C)C(=O)CC(c1cccs1)C2 (stereo not given)	0%	0%	-1%	-4	-2%	20*
CC1(C(=O)Nc2cccc(C(F)(F)F)c2)Cc2ccccc2C(=O)O1 (stereo not given)	·	1%	·	·	·	·
O=C(N/N=C\c1ccco1)Nc1cccc(Cl)c1	24%	5%	-7%	142*	-3%	80*
COc1ccc2nc(C(C)O)[nH]c2c1 (stereo not given)	1%	-1%	-18%	14	0%	11
Cc1ccc(NC2CCCN(C(=O)c3ccc(C)c(N4CCNC4=O)c3)C2)cc1C (stereo not given)	7%	2%	·	20	-2%	9.9*
O=C1OC(Cc2ccccn2)C(=O)C1=C1SCCS1 (stereo not given)	8%	6%	-4%	+	0%	29*
CCCc1ccc(-c2ccc(C(=O)O)cc2)nc1	-5%	-8%	?	65*	?	26*
CSCCNC(=O)c1ccc(OC2CCN(CCc3ccccc3)CC2)cc1	9%	1%	2%	27	1%	15*
O=C(Nc1nnc(-c2ccc(Cl)cc2)o1)c1ccc(N2C(=O)CCC2=O)cc1	-3%	-6%	23%	13	1%	1
O=C(OCC(=O)N1CCN(c2ccccc2)CC1)c1cccs1	-5%	-1%	·	·	·	·
O=C(Nc1nc(-c2ccc(Cl)cc2)cs1)C1=COCCO1	?	-5%	·	·	·	·
COc1cccc(Cn2c(=O)c(-c3ccc(Cl)cc3)nc3cnc(OC)nc32)c1	·	·	-2%	·	·	·
S=C(N/N=C/c1ccc(Br)cc1)N1CCCCC1	-6%	-16%	?	64*	2%	40*
CC[C@H](NC(C)C)[C@H](O)c1ccc(O)c(O)c1	·	0%	3.5µM*	·	·	·
C=CCn1c(=NC(=O)c2cccc(N3C(=O)CCC3=O)c2)sc2cccc(OC)c21	-1%	-6%	-12%	-6	7%	-3
SMILES	RE007 growth inh	TbPYK inhibitor	FBPA Giardia inh	Shiga toxin inh	LmPK inhibitor	CHX counter
COC(=O)c1cc2sc(Cl)cc2n1Cc1c(C)cc(C)cc1C	·	0%	·	·	·	·
CCOC(=O)N1CCN(S(=O)(=O)c2ccc(C(=O)NNc3nc4c(C)cccc4s3)cc2)CC1	1%	?	-15%	7	-2%	-2
COC(=O)n1ccc(C(=O)Nc2ccccc2F)n1	3%	1%	-8%	75	-8%	27*
O=C(NCCCc1ccccc1)C1CCC(=O)N(Cc2ccc(Cl)cc2)C1 (stereo not given)	-25%	1%	3%	38*	-4%	36*
c1ccc2c(c1)ncn2CCN1CCCCC1	12%	4%	-10%	-1	-1%	-1
O=C1NC(O)=NC1(c1ccccc1)c1ccccc1	·	·	-10%	·	·	·
N#C/C(=C\c1ccc(N2CCOCC2)o1)C(=O)NC1CCCCC1	0%	-7%	-10%	46*	-2%	23*
COc1ccccc1NC(=O)CSC1=Nc2ccccc2C2=NC(Cc3ccccc3)C(=O)N12 (stereo not given)	·	-11%	·	·	·	·
COc1ccc2c(c1)O/C(=C\c1sccc1C)C2=O	-17%	-2%	0%	123	-18%	24*
Fc1ccc(/C=N/Nc2nc3ccccc3[nH]2)cc1F	-10%	-3%	-1%	118*	2%	36*
NC(N)=Nc1cc2ccccc2c2ccccc12	·	·	3.2µM*	18	0%	-2
CCc1nnc(SC(CC)C(=O)Nc2ccc(OC)c(Cl)c2)c2cc3occc3n12 (stereo not given)	·	-2%	·	·	·	·
Cc1ccccc1CSc1ccc(-c2ccc3c(c2)OCO3)nn1	8%	1%	-1%	82*	-1%	49*
O=C(COC(=O)Cc1ccc(Br)cc1)NCc1ccccc1	7%	0%	·	·	·	·
Cc1cc(O)ccc1N/C=C/c1onc(C)c1[N+](=O)[O-]	-9%	-9%	0%	64*	-6%	39*
O=C(Nc1ccc2c(c1)OCCO2)c1ccc2ccccc2n1	6%	0%	?	45*	-13%	39*
N#Cc1ccc(-c2cccnc2)nc1SCC(N)=O	-8%	6%	6%	6	-2%	-1
COc1ccc(C(=O)Cn2nnc(-c3cccs3)n2)cc1	?	-9%	-4%	91*	3%	63*
COc1cccc(Nc2nc3cc(Cl)c(Cl)cc3nc2-n2nc(C)cc2C)c1	·	-3%	·	·	·	·
CCOC(=O)c1sc(=NC(=O)/C=C/c2ccccc2)n(C)c1C	-8%	-16%	0%	68*	-3%	38*
COc1cc(C(C)=O)ccc1OCCCN1CCC(c2noc3cc(F)ccc23)CC1	·	-7%	·	·	·	·
CCOC(=O)c1c(NC(=O)CN2CCN(C)CC2)sc(C(=O)Nc2ccccc2)c1C	-29%	6%	-1%	18	0%	28*
CCCCCCCCCCCCCCCCOC[C@H](COP(=O)([O-])OCC[N+](C)(C)C)OC(=O)CCCCCCCC(=O)O	·	·	27%	-8	·	-3
Cc1ccc(NC(=O)c2ccc(=O)[nH]n2)cc1C	-5%	-3%	4%	100*	-11%	48*
C[C@H]1Cc2c(COc3ccccc3)nc3c(c2CO1)CN(C(=O)c1cc(I)ccc1F)CC3	·	·	5%[12.9 µM]	·	-4%[11.5 µM]	·
Cc1ccc2nc(NC(=O)CSc3[nH]c(=O)ncc3C)sc2c1	·	5%	·	16	·	27*
Cc1ccc(CCC(=O)Nc2nccs2)o1	0%	-2%	-3%	17	4%	40
